Records with an inconclusive call do not appear. A call without a number means that no potency is given here. Unmarked numbers belong to inactive results. Activity calls are given as the source filed them. Calls follow the shape of the dose curve; as a rule, active = well fitted cell-killing curve with a large enough effect in the repeat runs; inconclusive = weak or mixed curves, or effect the other way; inactive = no such curve, though single readings can be large or run the other way.
Potency is read from the fitted curve at half-maximal effect.

This experiment can be described thus: qHTS assay to identify small molecule agonists of the estrogen receptor alpha (ER-alpha) signaling pathway in the presence of an antagonist - cell viability counter screen (AID 1259386). Also: nearly all actives have a fitted effect of over 30% in size. To be noted: VM7Luc4E2 viability, CellTiter-Fluor fluorescence, 22 h; series mostly up to 92.4 µM. From the text:
National Center for Advancing Translational Sciences [NCATS]
NIH Chemical Genomics Center [NCGC]
U.S. Environmental Protection Agency [EPA]
National Institutes of Environmental Health Sciences [NIEHS]
National Toxicology Program [NTP]
U.S. Food and Drug Administration [FDA]
Estrogen receptor (ER), a member of nuclear hormone receptor plays an important role in development, metabolic homeostasis and reproduction. Two subtypes of ER, ER-alpha and ER-beta, have similar expression patterns with some uniqueness in both types. Endocrine disrupting chemicals (EDCs) and their interactions with steroid hormone receptors like ER causes disruption of normal endocrine function. Therefore, it is important to understand the effect of environmental chemicals in ER signaling pathway. For identifying ER agonists, VM7Luc4E2 cell line has been used in the current assay.
VM7Luc4E2 cell line (provided by Denison MS, University of California) endogenously expresses full-length ER-alpha and is stably transfected with a plasmid containing four estrogen responsive elements (ERE) upstream of a luciferase reporter gene. This current screening for measuring luciferase reporter gene activity using VM7Luc4E2 cells against Tox21 10K library collection is a confirmation study on agonist mode screening in presence of ER-antagonist (ICI-182,780) at 10.0nM final concentration. The cytotoxicity of the compounds was tested in parallel by measuring the cell viability using CellTiter-Fluor assay system (Promega, Madison, WI) in the same wells.
Tox21 Assay Protocol Summary:
VM7Luc4E2 cells were cultured in phenol red free assay medium containing 10% charcoal stripped FBS for 5 days prior to the assay. The cells were dispensed at 4,000 cells in 4uL of assay medium per well into white wall/solid-bottom 1536-well plates (Corning Life Sciences, Corning, NY) using a Multidrop Combi (Thermo Fisher Scientific Inc., Waltham, MA) dispenser. After the assay plates were incubated at 37C and 5% CO2 for 24hr, 1uL of 10.0nM (final concentration) ICI-182,780 or assay buffer was added using two separate tips of Flying Reagent Dispenser (FRD, Aurora Discovery, San Diego, CA). Then 23nL of compounds dissolved in DMSO at 15 concentrations and positive controls or DMSO only was transferred to the assay plates by a Pintool station (Wako, San Diego, CA). The assay plates were incubated at 37C and 5% CO2 for 22hr. After 21hr incubation at 37C, 1uL/well CellTiter-Fluor reagent (Promega Corporation, Madison, WI) was added to each well using FRD and after 1hr incubation at 37C and 5% CO2, the fluorescence signal was measured on ViewLux plate reader (PerkinElmer, Shelton, CT).
In general terms: qHTS replaces the single test concentration by a dilution series.
In the case of `NC(=O)NS(=O)(=O)c1ccc(N)cc1`, the Potency entry was “inactive”. On the same count and under the same terms, in the case of `O=C1c2c(O)ccc(Nc3ccc(CCO)cc3)c2C(=O)c2c([N+](=O)[O-])ccc(O)c21` it was 30.6 µM (active); in that of `CN1CCN(CCC(=O)N2c3ccccc3Sc3ccc(C(F)(F)F)cc32)CC1`, “inactive”. Same read-out and setting: in the case of `CCCCCCCCS(=O)C(C)Cc1ccc2c(c1)OCO2` (stereo not given) it was “inactive”. Still for that read-out and setting: as for `CO[Si](CCCNc1ccccc1)(OC)OC`, the entry is “inactive”. As to `N=C1C=CC(=C(c2ccc(N)cc2)c2ccc(N)cc2)C=C1`, the Potency was 24.3 µM (active).

`CCCCCCCCCCC=O`: the Potency result was “inactive”.

Take `CCCC1O[C@@H]2C[C@H]3[C@@H]4CCC5=CC(=O)C=C[C@]5(C)[C@H]4[C@@H](O)C[C@]3(C)[C@]2(C(=O)CO)O1` (stereo not given in full): the Potency result was “inactive”.

Consider `Cc1onc(-c2c(Cl)cccc2Cl)c1C(=O)N[C@@H]1C(=O)N2[C@@H]1SC(C)(C)[C@@H]2C(=O)O`, for which the Potency result is “inactive”. On the same count and under the same terms, in the case of `O=C1C=CC(=O)N1` it was 70.4 µM (active); in that of `Clc1ccc2n[nH]nc2c1`, “inactive”. Same read-out and setting: in the case of `C[C@H]1[C@H]2CC[C@H]3[C@@H]4CC=C5C[C@@H](N(C)C)CC[C@]5(C)[C@H]4CC[C@]23CN1C` it was “inactive”; in that of `[O-][n+]1ccccc1SSc1cccc[n+]1[O-]`, 8.2 µM (active). Same read-out and setting: as for `O=C(Oc1ccccc1)c1ccccc1C(=O)Oc1ccccc1`, the entry is “inactive”. `Clc1ccc(C(Cn2ccnc2)OCc2ccc(Sc3ccccc3)cc2)c(Cl)c1` (stereo not given): the Potency entry was “inactive”.

Consider `Nc1ccc(N)c2ccccc12`, for which the Potency was 30.6 µM (active).

Take `O=C(Nc1cccc(Cl)c1)OCC#CCCl`: the Potency is 61.1 µM (active). On to `CC(NN)c1ccccc1` (stereo not given), for which the activity change, negative = cytotoxicity was -1.38% [at 19 µM]. Regarding `CCCCCCCCOc1ccccc1C(=O)Nc1ccc(C(=O)OCC[N+](C)(CC)CC)cc1`, the Potency result is “inactive”. As for `O=[N+]([O-])c1cc(Cl)c(Cl)c(Cl)c1Cl`, the Potency result is “inactive”. `Cc1cc(O)c2ccccc2c1O`: the Potency was 29.8 µM (active). Still for that read-out and setting: as for `Nc1nc2ccccc2n1Cc1ccc(F)cc1`, the figure is 29.8 µM (active); as for `Nc1ccccc1O`, 67.7 µM (active). Still for that read-out and setting: as for `Oc1c(Cl)cc(Cl)c2cccnc12`, the entry is “inactive”. The same measure, in the same setting: as for `CCOC(=O)c1nc(C(Cl)(Cl)Cl)n(-c2ccc(Cl)cc2Cl)n1`, the entry is “inactive”; as for `CCCCC(CC)COC(=O)c1ccccc1C(=O)O` (stereo not given), “inactive”. With `Cn1cc(C(=O)[C@@H]2CCc3nc[nH]c3C2)c2ccccc21`, the Potency entry was “inactive”.

With `COc1cc(/C=C/C(=O)O[C@H]2CC[C@]34C[C@]35CC[C@]3(C)[C@@H]([C@H](C)CCC=C(C)C)CC[C@@]3(C)[C@@H]5CC[C@H]4C2(C)C)ccc1O`, the Potency entry is “inactive”. Same read-out and setting: as for `CC(C)(C)CC(C)(C)c1ccc(OCCOCC[N+](C)(C)Cc2ccccc2)cc1`, the figure is 61.1 µM (active). The same measure, in the same setting: in the case of `Oc1cccc(-c2c3nc(c(-c4cccc(O)c4)c4ccc([nH]4)c(-c4cccc(O)c4)c4nc(c(-c5cccc(O)c5)c5ccc2[nH]5)CC4)C=C3)c1` it was 10.6 µM (active); in that of `CCCCCCCCCCn1cc[n+](CCCCCCCCCC)c1C`, 30.7 µM (active); in that of `C=CC(=O)OCC(CO)(COCC(COC(=O)C=C)(COC(=O)C=C)COC(=O)C=C)COC(=O)C=C`, 10.7 µM (active). With `CCC(C)Nc1ccc(NC(C)CC)cc1` (stereo not given), the Potency was 17.6 µM (active). Same read-out and setting: as for `Cc1ccc(O)c(C(C)(C)C)c1`, the entry is “inactive”; as for `CN(C)C(=O)C1(N2CCCCC2)CCN(CC[C@@]2(c3ccc(Cl)c(Cl)c3)CN(C(=O)c3ccccc3)CCO2)CC1`, 57.1 µM (active); as for `Oc1cc2ccccc2c2ccccc12`, 13.7 µM (active). Regarding `NNc1nc(-c2ccccc2)cs1`, the Potency is 56 µM (active). On the same count and under the same terms, as for `CN(C)c1ccc(SC#N)cc1`, the entry is “inactive”; as for `CCCCCOC(=O)CCCC`, “inactive”; as for `Cc1onc(-c2ccccc2Cl)c1C(=O)N[C@@H]1C(=O)N2[C@@H]1SC(C)(C)[C@@H]2C(=O)O`, “inactive”.

(Values after PubChem BioAssay (Tox21).)
